Active and inactive are the calls of the source.
Tests used:
[1] = optical density shifts of acrAB sulA E. coli – strain DRC41, OD650, 48 h, E. coli filamentation inducer project, primary screen (AID 1152); settings: higher = more signal, called active from +8 up or from −8 down;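 further: E. coli MC1000 strain DRC41 lacking acrAB efflux pump and sulA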
[2] = probe aLefty1 binding on compound microarray – biochemical, small-molecule microarray, 635/667 nm fluorescence, primary screen (AID 1153); settings: higher = more signal;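 further: score merges spot fluorescence with signal-to-noise ratio from the scanned slide images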
[3] = plasmodial surface anion channel blockers, osmotic lysis – cell-based, P. falciparum Indochina, OD700, 1 h, primary screen (AID 1154); settings: P. falciparum Indochina infected RBC osmotic lysis, higher = more signal, called active from +8 up or from −8 down
[4] = plasmodial surface anion channel blockers, osmotic lysis – cell-based, P. falciparum Indochina, OD700, 2 h, primary screen (AID 1155);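 further: lysis reports solute entry through the parasite surface anion channel PSAC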; settings: P. falciparum Indochina infected erythrocytes, higher = more signal, called active from +8 up or from −8 down
[5] = changes in parasitized red cell lysis, either direction – P. falciparum Indochina, OD700, 3 h, PSAC antagonist project, primary screen (AID 1156); settings: P. falciparum-infected erythrocytes, osmotic lysis, higher = more signal, called active from +8 up or from −8 down
[6] = plasmodial surface anion channel blockers, osmotic lysis – cell-based, P. falciparum Indochina, OD700, 18 h, primary screen (AID 1157); settings: P. falciparum Indochina infected erythrocytes, osmotic lysis OD700, 18 h; higher = more signal, called active from +8 up or from −8 down
[7] = S6 kinase pathway phospho-S6 level changes – cell-based, A549, cytoblot, luminescence, serum-stimulated, primary screen (AID 1158); settings: 5 h, higher = more signal;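 further: serum-stimulated A549 lung adenocarcinoma cells; signal is phosphorylated S6 detected by cytoblot immunostaining with HRP secondary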
[8] = target: NADPH oxidase 2 (Homo sapiens) (UniProt P04839); test: compounds shifting NOX2 Amplex Red fluorescence – cell-based, HEK293-NOX2, PMA-stimulated, NOX inhibitor project, primary screen (AID 1159); settings: 45 min, higher = more signal, called active from +8 up or from −8 down; further: test concentration not given here
Chain of NADPH oxidase 2 (Homo sapiens) (P04839 whole entry, looked up): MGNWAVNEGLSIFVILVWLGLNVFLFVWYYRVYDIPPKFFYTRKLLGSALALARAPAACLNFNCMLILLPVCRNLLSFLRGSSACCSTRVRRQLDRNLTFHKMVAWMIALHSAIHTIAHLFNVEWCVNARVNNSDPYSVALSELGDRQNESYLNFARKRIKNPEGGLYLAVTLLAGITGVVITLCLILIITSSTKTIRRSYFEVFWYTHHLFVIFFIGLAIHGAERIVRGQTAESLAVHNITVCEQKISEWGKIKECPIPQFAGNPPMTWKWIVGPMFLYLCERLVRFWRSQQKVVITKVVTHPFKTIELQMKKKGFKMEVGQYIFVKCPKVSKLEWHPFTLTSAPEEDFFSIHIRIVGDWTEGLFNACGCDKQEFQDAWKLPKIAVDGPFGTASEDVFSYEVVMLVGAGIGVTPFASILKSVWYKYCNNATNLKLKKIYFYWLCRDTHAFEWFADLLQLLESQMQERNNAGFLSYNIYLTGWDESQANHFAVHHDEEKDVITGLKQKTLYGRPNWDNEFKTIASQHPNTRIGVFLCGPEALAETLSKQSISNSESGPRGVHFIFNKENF

[9] = target: NADPH oxidase 4 (Homo sapiens) (UniProt Q9NPH5); test: compounds shifting NOX4 Amplex Red fluorescence – cell-based, HEK293-NOX4, tetracycline-induced, NOX inhibitor project, primary screen (AID 1160); settings: HEK293-NOX4, Amplex Red H2O2 fluorescence, 45 min; higher = more signal, called active from +8 up or from −8 down
Chain of NADPH oxidase 4 (Homo sapiens) (Q9NPH5 whole entry, looked up): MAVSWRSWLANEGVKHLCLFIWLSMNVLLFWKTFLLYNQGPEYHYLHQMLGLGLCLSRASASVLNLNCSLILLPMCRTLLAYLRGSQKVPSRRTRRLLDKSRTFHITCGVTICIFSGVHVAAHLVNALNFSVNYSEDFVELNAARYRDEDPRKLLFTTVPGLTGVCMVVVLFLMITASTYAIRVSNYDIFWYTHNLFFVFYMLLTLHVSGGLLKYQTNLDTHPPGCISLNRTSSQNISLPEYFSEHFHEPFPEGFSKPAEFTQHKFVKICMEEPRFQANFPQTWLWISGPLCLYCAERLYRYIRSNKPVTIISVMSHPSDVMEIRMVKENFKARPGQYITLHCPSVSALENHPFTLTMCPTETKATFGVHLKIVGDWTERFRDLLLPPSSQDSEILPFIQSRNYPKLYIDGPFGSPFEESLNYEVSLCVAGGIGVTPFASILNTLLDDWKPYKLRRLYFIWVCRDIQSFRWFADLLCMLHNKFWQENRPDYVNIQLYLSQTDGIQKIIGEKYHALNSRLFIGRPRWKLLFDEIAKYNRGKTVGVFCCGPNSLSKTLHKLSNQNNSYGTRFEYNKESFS

[10] = target: NADPH oxidase 5 (Homo sapiens) (UniProt Q96PH1); test: compounds shifting NOX5 Amplex Red fluorescence – cell-based, HEK293-NOX5, NOX inhibitor project, primary screen (AID 1161); settings: HEK293-NOX5, ionomycin, 45 min, higher = more signal
Chain of NADPH oxidase 5 (Homo sapiens) (Q96PH1 whole entry, looked up): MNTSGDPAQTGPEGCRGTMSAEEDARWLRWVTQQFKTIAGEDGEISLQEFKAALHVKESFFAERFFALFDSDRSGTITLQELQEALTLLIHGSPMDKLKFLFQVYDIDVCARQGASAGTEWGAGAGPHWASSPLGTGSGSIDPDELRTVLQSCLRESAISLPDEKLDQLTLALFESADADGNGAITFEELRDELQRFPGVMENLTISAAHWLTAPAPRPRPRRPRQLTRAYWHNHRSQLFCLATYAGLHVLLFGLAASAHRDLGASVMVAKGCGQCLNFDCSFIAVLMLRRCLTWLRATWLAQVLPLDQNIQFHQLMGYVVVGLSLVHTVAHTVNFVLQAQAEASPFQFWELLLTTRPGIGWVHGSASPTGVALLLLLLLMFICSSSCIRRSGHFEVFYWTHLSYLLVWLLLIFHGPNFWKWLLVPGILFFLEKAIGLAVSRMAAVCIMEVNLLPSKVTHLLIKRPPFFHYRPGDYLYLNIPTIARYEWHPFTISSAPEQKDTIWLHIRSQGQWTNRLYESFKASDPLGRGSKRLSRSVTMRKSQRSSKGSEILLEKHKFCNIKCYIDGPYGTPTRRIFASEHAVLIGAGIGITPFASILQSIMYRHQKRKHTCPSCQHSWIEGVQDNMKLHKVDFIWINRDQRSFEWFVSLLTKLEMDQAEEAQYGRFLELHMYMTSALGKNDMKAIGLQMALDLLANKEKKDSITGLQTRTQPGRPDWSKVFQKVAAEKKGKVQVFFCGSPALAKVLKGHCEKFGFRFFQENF

Compound | z-score [1] | composite z-score [2] | z-score [3] | z-score [4] | z-score [5] | z-score [6] | z-score [7] | z-score [8] | z-score [9] | z-score [10]
COCCCN1C(=O)[C@@]2(c3ccc([N+](=O)[O-])cc3)CC(=O)N(C3CCCCC3)[C@@H]2c2ccc(CO)cc21 | -0.0972 (inactive) | -0.35 | -0.141 (inactive) | -0.063 (inactive) | -0.382 (inactive) | 0.0583 (inactive) | -0.495 | -2.14 (inactive) | -1.3 (inactive) | -0.379
COc1ccc([Si](C)(C)[C@H]2[C@H](CC(=O)N3CCC[C@H]3CO)O[C@@]3(C(=O)N(Cc4cccc(N5C(=O)c6cccc7cccc5c67)c4)c4ccccc43)[C@@H]2C)cc1 | -0.577 (inactive) | 0.302 | 7.61 (inactive) | 0.753 (inactive) | 0.442 (inactive) | 0.623 (inactive) | -0.366 | 1.35 (inactive) | -0.292 (inactive) | 4.06
CN(C)CCCNC(=O)[C@@]1(c2ccc([N+](=O)[O-])cc2)CC(=O)N(C2CCCCC2)[C@@H]1c1ccc(CO)cc1 | 0.0097 (inactive) | 0.0793 | 1.31 (inactive) | 0.346 (inactive) | 2.09 (inactive) | -0.0633 (inactive) | -0.0223 | 1.84 (inactive) | 1.31 (inactive) | 0.787
COCCOC(=O)N1C(=O)[C@@]2(c3cc(C#CC4=CCCCC4)ccc31)[C@H](C(=O)Nc1nc3ccccc3s1)[C@H]1C(=O)O[C@H](c3ccccc3)[C@H](c3ccccc3)N1[C@@H]2c1ccccc1OCCO | 0.687 (inactive) | 1.43 | 2.84 (inactive) | 0.926 (inactive) | -0.0917 (inactive) | 0.436 (inactive) | 1.93 | 0.102 (inactive) | 0.056 (inactive) | -1.83
C=CCOC(=O)[C@H]1[C@@H]2C(=O)O[C@@H](c3ccccc3)[C@@H](c3ccccc3)N2[C@@H](c2ccc(OCCOC(=O)[C@@H]3C[C@@H]4C(=O)N5CCC[C@H]5C(=O)N4[C@@H]3c3cccc(OCCO)c3)cc2)[C@]12C(=O)Nc1ccccc12 | -0.152 (inactive) | 0.603 | 3.47 (inactive) | 1.16 (inactive) | 3.5 (inactive) | 0.671 (inactive) | 0.605 | 2.26 (inactive) | 0.917 (inactive) | 0.15
[N-]=[N+]=Nc1ccccc1C[C@]1(C(N)=O)N=C(c2ccc(OCCCO)cc2)O[C@H]1c1ccccc1 | -0.444 (inactive) | 0.228 | 19.8 (active) | 3.47 (inactive) | 1.84 (inactive) | 0.936 (inactive) | 0.176 | 0.631 (inactive) | 0.247 (inactive) | -1.32
O=C1C2C=CC(C(O)c3ccc(F)cc3)N(Nc3ccccc3F)C2C(=O)N1c1ccccc1 (stereo not given) | -1.13 (inactive) | 0.336 | 6.83 (inactive) | 1.4 (inactive) | -0.196 (inactive) | 0.998 (inactive) | -1.06 | -2.22 (inactive) | -4.97 (inactive) | -2.17
COc1ccc(CCN2C(=O)[C@@]3(Cc4ccccc42)c2ccccc2C(=O)N(Cc2ccccc2C(F)(F)F)[C@H]3c2ccc(CO)cc2)cc1 | -0.262 (inactive) | -0.201 | 0.074 (inactive) | -1.13 (inactive) | -1.87 (inactive) | -2.07 (inactive) | 1.85 | -1.4 (inactive) | -2.08 (inactive) | -2.04
COCCOC(=O)N1C(=O)[C@@]2(c3cc(C#Cc4ccc(OC)cc4)ccc31)[C@H](C(=O)N1CCCCCCC1)[C@H]1C(=O)O[C@H](c3ccccc3)[C@H](c3ccccc3)N1[C@@H]2c1ccc(OCCO)cc1 | 2.43 (inactive) | 2.36 | 7.28 (inactive) | 1.09 (inactive) | 0.478 (inactive) | 0.442 (inactive) | 1.93 | 0.453 (inactive) | 0.266 (inactive) | -0.169
O=C1OCCC/C=C\[C@H]2OC34C=CCN(c5ccc6ccccc6c5)C(=O)[C@H]3N(CCCCCCO)C(=O)[C@@H]4C12 (stereo not given in full) | 1.63 (inactive) | 0.325 | 3.35 (inactive) | -0.781 (inactive) | 0.562 (inactive) | -1.46 (inactive) | 1.4 | 1.52 (inactive) | 0.341 (inactive) | 2.26
COC(=O)[C@@]1(Cc2ccc(F)cc2)[C@@H]2[C@@H](CC(=O)[C@H]2CC(=O)C(=O)N(C)C)CN1C(=O)c1ccccc1 | -1.78 (inactive) | 0.334 | 2.32 (inactive) | 0.723 (inactive) | 0.806 (inactive) | 0.961 (inactive) | -0.761 | 0.366 (inactive) | -0.21 (inactive) | 0.256
